PI5P4Ka inh = inhibitors of human PI5P4K alpha; P48426; PI5P4Kalpha enzyme, ADP-Glo luminescence, 60 min; stronger effect = lower value; max response, %; actives 1.2% (n = 330,000); active means max response of -50% or lower; inconclusive means between -30% and -50%; inactive means -30% or higher; further: value at the top dose of about 77 µM
Target sequence (P48426 whole entry, looked up): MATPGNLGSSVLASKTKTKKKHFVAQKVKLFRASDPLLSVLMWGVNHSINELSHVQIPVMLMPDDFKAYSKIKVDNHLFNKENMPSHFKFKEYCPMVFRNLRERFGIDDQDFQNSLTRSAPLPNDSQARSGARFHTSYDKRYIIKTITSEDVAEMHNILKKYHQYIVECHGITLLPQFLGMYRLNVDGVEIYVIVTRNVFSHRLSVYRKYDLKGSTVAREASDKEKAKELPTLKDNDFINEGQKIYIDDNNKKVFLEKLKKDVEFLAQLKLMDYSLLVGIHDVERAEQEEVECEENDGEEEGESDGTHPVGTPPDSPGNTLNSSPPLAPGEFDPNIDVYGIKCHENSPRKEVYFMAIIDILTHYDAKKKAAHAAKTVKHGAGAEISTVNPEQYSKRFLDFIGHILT
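Quantitative HTS of the MLSMR library against PI5P4Kalpha with substrate. ATP added last at 5 microM final; room temperature, 60 minutes. Remaining ATP depleted, ADP converted and read as luminescence.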
JMJD2A Tudor = JMJD2A Tudor domain (human) inhibition; O75164; AlphaScreen JMJD2A-Tudor / H3K4me3 peptide binding; Potency, µM (doses to about 114 µM), usual class: inhibitors; actives 4.4% (n = 390,000); further: nearly all actives have a fitted effect of over 50% in size
HP1b binding inh = blocks HP1-beta chromodomain binding to methylated histone tails | P83916 | AlphaScreen HP1-beta / biotin-H3K9me3 peptide binding | Potency, µM (titrated, usually from 114 µM), hits mostly inhibitors | actives 0.56% (n = 390,000); further: nearly all actives have a fitted effect of over 70% in size
Target sequence (P83916 whole entry, looked up): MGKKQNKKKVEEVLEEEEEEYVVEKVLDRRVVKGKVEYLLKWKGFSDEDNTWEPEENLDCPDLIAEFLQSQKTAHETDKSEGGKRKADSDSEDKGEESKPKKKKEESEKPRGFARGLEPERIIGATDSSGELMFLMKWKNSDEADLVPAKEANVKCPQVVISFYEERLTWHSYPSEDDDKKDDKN
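Compound inhibition of the preformed complex between 50 nM HP1-beta and 50 nM biotinylated H3K9me3 peptide was read by AlphaScreen. Buffer was PBS pH 7.4 with 0.01% Tween-20. Incubations ran 30 min at room temperature, with 10 ug/mL donor/acceptor beads.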
PLK1 PBD inh = inhibitors of human PLK1 polo-box domain binding; P53350; Plk1 PBD binding of FITC phosphopeptide, fluorescence polarization; Potency, µM, actives largely listed as inhibitors; actives 2.8% (n = 360,000); further: series mostly up to about 57 µM; nearly all actives have a fitted effect of over 65% in size
BAZ2B inh = BAZ2B (human) inhibition; Q9UIF8; AlphaScreen BAZ2B-H3K14Ac peptide displacement; Potency, µM (highest dose often 114 µM), hits mostly inhibitors; actives 4.4% (n = 360,000); AID 504333; further: nearly all actives have a fitted effect of over 60% in size
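BAZ2B 50 nM plus b-H3(5-23)K14Ac 50 nM, PBS pH 7.4/0.01% Tween-20, 30 min RT; compound added (max 110 uM), 30 min RT; streptavidin donor/Ni-chelate acceptor beads 10 ug/mL final, 20 min dark; AlphaScreen read.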
GCN5L2 inh = inhibitors of human GCN5L2 histone acetyltransferase | GCN5L2 HAT assay, ThioGlo1 CoA-SH fluorescence | actives 0.21% (n = 390,000) | Potency, µM (highest dose often 58.9 µM), actives largely listed as inhibitors | Q92830
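Free CoA generated was detected with ThioGlo1 (50uM) fluorescence at Ex340nm/Em540nm, read immediately and after 20 min at room temperature. Enzyme, 20 nM in HEPES pH 7.5 buffer, saw compounds 15 min before adding 75uM H3(1-25) peptide and 70uM acetyl-CoA.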
A number is an active result; . = inactive; ? = inconclusive; / = not tested or not shown; ! = not confirmed by another sample; [ ] = another dose, or the depositor's remark. The list is not random: actives were taken first. Their share in the collection is about 7%. Unless noted, the call rests on the fitted dose curve; in most records, active means well fitted curve in the direction sought with a large enough effect; inconclusive means small, poorly fitted or top-dose-only effect, or another doubt; inactive means no such curve, though single readings can be large; an effect the other way counts as inactive or inconclusive.

SMILES	PI5P4Ka inh	JMJD2A Tudor	HP1b binding inh	PLK1 PBD inh	BAZ2B inh	GCN5L2 inh
Cc1ccc(NC(=O)c2cc(-c3ccco3)nc3ccccc23)cc1S(=O)(=O)N1CCOCC1	.	.	.	.	?	?
CC(C)c1ccc(Nc2nc(N3CCOCC3)nc(N3CCOCC3)n2)cc1	.	/	/	.	/	/
COC(=O)c1ccc(NN=Nc2ccc(C)cc2)cc1	.	32µM	79µM	?	?	.
CC(=O)Nc1sc(N/N=C/c2ccc(O)cc2)nc1-c1ccc(C)cc1	.	45µM	40µM	?	?	.
Cc1cc(N2C(=O)C(O)=C(C(=O)c3cc4ccccc4o3)C2c2cccs2)no1 (configuration not stated)	.	?	.	?	?	.
CCC(C)(C)n1nnnc1C(c1ccc2ncccc2c1)N1CCN(c2ccc(O)cc2)CC1 (configuration not stated)	.	14µM	.	.	.	.
CN(C)c1ccc(C(CNS(=O)(=O)c2ccc([N+](=O)[O-])cc2)N2CCOCC2)cc1 (configuration not stated)	.	?	.	.	?	.
CN(C)C(=S)Nc1ccc2c(c1)OCO2	.	.	.	6.7µM	.	.
Cn1c(SCC(=O)c2ccccc2)nnc1-c1cccc(N)c1	.	.[11.4 µM]	.	23.8µM	.	.[0.501 µM]
Oc1ccc(Nc2ccnc3cc(Cl)ccc23)cc1	.	.	.	.	.	.
O=C(NCCc1ccccc1O)c1cc2c(cc1[N+](=O)[O-])OCO2	.	.	.	.	/	/
Clc1ccc(Cc2nnc(-c3ccccc3Br)o2)cc1	.	.	.	.	.	.
O=C(NC(Cc1cn(Cc2ccccc2)cn1)C(=O)O)OCC1c2ccccc2-c2ccccc21 (configuration not stated)	.	/	/	.	/	/
COCCC(=O)N1CCC(n2nccc2NC(=O)c2ccccc2C)CC1	.	?	.	21µM	.	.
CC1CCN(C2=NN3C(=N)/C(=C\c4ccc(OC(=O)c5ccco5)cc4)C(=O)N=C3S2)CC1	.	?	.	?	.	.
Cc1c(P(=S)(c2ccccc2)c2ccccc2)c2ccccc2n1C(=O)NCc1ccccc1	/	.	/	/	/	/
CC[C@@H](NC(=O)[C@@H](Cc1ccccc1)NC(=O)CC[C@H]1O[C@@H](n2ccc(=O)[nH]c2=O)[C@H](O)[C@@H]1O)c1ccccc1	.	/	/	.	/	/
Cc1cccc(-c2noc(CN(C(=O)c3ccc4c(c3)OCO4)C(C)C)n2)c1	.	.[11.4 µM]	.	27µM	.	.
O=C(Nc1ccccc1F)c1csc(COCCO)n1	.	/	/	.	/	/
Cc1c(NC(=O)CN2CC(C)OC(C)C2)c(=O)n(-c2ccccc2)n1C (configuration not stated)	.	11µM!	56µM!	.	20µM	.
CCOC(=O)C1CCCN(S(=O)(=O)c2ccc3ccccc3c2)C1 (configuration not stated)	.	.	.	.	.	.
O=C(CCCN1C(=O)/C(=C\c2ccco2)SC1=S)Nc1ccc(O)cc1C(=O)O	?	22µM	25µM	17µM	14µM	10µM
CCC(C)NCCOCCOc1ccc(Cl)cc1Br (configuration not stated)	.	2.5µM	.	.	.	.
O=c1c(Cl)c(Cl)cnn1Cc1nnc(-c2ccccc2Br)o1	-57	.	.	?	.	.
Cc1ccc(Cc2nc3ccccc3nc2SCC(=O)Nc2ccc3c(c2)OCO3)cc1	/	.	.	/	.	.
SMILES	PI5P4Ka inh	JMJD2A Tudor	HP1b binding inh	PLK1 PBD inh	BAZ2B inh	GCN5L2 inh
CC(C)Oc1ccc(C(=O)NC2CCCCC2)cc1	.	.	.	.	.	.
O=C(O)c1cc(=S)nc[nH]1	-65	?	?	?	/	/
CCc1c(C)sc2nc3c(C(=O)N4CCOCC4)cc(C(=O)c4ccccc4O)cn3c(=O)c12	.	?	.	.	?	.
CN(C)CCCNC(=O)C[C@H]1C[C@H](C(=O)N2CCCCC2)[C@@]2(C)c3[nH]c4ccc(Cl)cc4c3CCN2C1=O	.	.	.	.	/	.
O=C(O)CC1(C(=O)O)CC2C=CC1C2 (configuration not stated)	.	/	/	.	/	/
O=C1c2ccccc2NC(c2ccc(O)cc2)N1Cc1ccco1 (configuration not stated)	/	.	.	.	.	.
CCCCC/C=C\C\C=C/C=C/C=C/[C@@H](SC[C@H](N)C(=O)NCC(=O)O)[C@@H](O)CCCC(=O)O	/	/	/	/	/	.
Cc1c(CNC2CCC(C)CC2)c(C(=O)O)c(C)n1Cc1ccccc1F (configuration not stated)	/	.	.	/	.	.
COc1cccc(C2c3c(ncn(-c4ccccc4)c3=N)Oc3ccc4ccccc4c32)c1 (configuration not stated)	/	56µM	/	/	/	/
Cn1cc(C(=O)NCc2ccccc2Cl)c(=O)c2cc(S(=O)(=O)N3CCCCCC3)ccc21	/	.	.	/	/	.
Cc1cc(S(=O)(=O)N2CCCC2)ccc1OCC(=O)Nc1ccccc1	.	.	.	.	.	.
O=C(OCc1nc2scc(-c3ccccc3)c2c(=O)[nH]1)c1cccc([N+](=O)[O-])c1	.	?	?	30µM	.	.
CCOC(=O)c1sc2nc(CSc3ccccc3)nc(N3CCCN(C)CC3)c2c1C	.	14µM	?	.	50µM	.
Cc1cc(C(=O)COC(=O)c2cccn2C)c(C)n1Cc1ccco1	.	50µM	?	.	45µM	.
CCOC(=O)C1CCCN(Cc2cccc(Cl)c2)C1 (configuration not stated)	/	2.8µM	?	.	?	.
COc1nc(N)nc(NC(=O)c2cccs2)c1N=O	.	28.2µM	.	?	/	/
CN(C)S(=O)(=O)c1cccc(NC(=S)N/N=C/c2cc(Br)ccc2O)c1	-61	28µM	.	.	18µM	.
O=c1[nH]c(=S)[nH]c2c1C(C1CCCCC1)OC(C1CCCCC1)C2 (configuration not stated)	.	/	/	.	/	/
Cc1ccc(C)c(CSC2=NCCN2C(=O)c2cccs2)c1	.	.	.	.	.	.
Cc1ccc(NS(=O)(=O)c2c(C(=O)N3CCCCCC3)c(C)n(C)c2C)cc1C	.	?	.	21.2µM	.	.
COC(=O)c1ccccc1NC(=O)c1ccccc1SC	.	.	.	.	.	.
O=c1cc(CO)oc(C(Nc2ccccn2)c2ccccc2F)c1O (configuration not stated)	.	22µM	?	?	/	/
CCOc1ccc(NCc2nc3ccccc3n2CCOc2ccc(C)cc2)cc1	/	11.2µM	?	/	12.6µM	.
O=C(CN1CCCCCC1)Nc1ccc(Br)cc1	/	.	.	.	.	.
C=CCOc1c(/C=N\NC(N)=O)cccc1OC	.	.	.	.	.	.
SMILES	PI5P4Ka inh	JMJD2A Tudor	HP1b binding inh	PLK1 PBD inh	BAZ2B inh	GCN5L2 inh
O=[N+]([O-])c1ccc(N/N=C/c2c[nH]c3ccccc23)c(S(=O)(=O)Nc2ccc(Cl)cc2)c1	/	28.2µM	?	.	44.7µM	.
O=C(O)C(Cc1ccnc2ccccc12)=NO	.	3.16µM	.	.	/	/
Cc1cccc(COc2ccc(/C=N/NC(=O)c3nnn(-c4nonc4N)c3C)cc2)c1	.	?	.	21µM	.	.
COc1ccc(CNC(=O)CCCN2C(=O)NC3(CCCC3)C2=O)cc1	.	.	.	.	.	.
Cc1cc(C)cc(N=C2NC(=O)/C(=C/c3cccs3)S2)c1	.	.	.	.	.	.
NC(=O)c1ccc(NC(=O)COC(=O)CCC(=O)c2ccc(Cl)cc2)cc1	.	?	.	24µM	.	.
